Experimental data from ChEMBL document CHEMBL2218924, “A broad activity screen in support of a chemogenomic map for kinase signalling research and drug discovery” (Biochem J, 2013).

biological target: Tyrosine-protein kinase BTK (Homo sapiens) (UniProt Q06187); conditions: at 10 µM
Sequence (Q06187 whole entry): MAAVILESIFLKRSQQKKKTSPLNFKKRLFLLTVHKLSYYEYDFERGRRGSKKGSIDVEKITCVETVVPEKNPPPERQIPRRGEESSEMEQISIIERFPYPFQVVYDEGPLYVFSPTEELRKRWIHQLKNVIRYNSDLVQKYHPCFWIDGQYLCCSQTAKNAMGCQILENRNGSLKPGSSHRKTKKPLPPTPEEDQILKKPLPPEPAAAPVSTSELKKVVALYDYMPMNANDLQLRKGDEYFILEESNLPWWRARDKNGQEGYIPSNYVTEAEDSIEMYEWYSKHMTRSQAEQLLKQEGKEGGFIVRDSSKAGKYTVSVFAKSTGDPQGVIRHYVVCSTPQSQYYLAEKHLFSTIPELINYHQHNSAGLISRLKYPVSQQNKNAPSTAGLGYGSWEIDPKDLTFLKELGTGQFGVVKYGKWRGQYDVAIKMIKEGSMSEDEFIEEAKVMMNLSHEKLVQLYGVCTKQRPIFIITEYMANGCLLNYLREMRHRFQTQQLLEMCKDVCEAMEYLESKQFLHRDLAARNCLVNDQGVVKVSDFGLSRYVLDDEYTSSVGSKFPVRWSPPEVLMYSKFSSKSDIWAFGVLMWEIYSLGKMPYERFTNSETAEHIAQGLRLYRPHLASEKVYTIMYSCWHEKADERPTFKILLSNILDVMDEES

Compound | residual activity [%]
O=C1NC(=O)C(c2c[nH]c3ccccc23)=C1c1c[nH]c2ccccc12 | 67
O=C(Nc1nc2ccccc2n1CCN1CCOCC1)c1cccc([N+](=O)[O-])c1 | 109
Nc1ncnc2c1cnn2-c1ccccc1 | 99
CN([C@@H](Cc1ccc(OS(=O)(=O)c2cccc3cnccc23)cc1)C(=O)N1CCN(c2ccccc2)CC1)S(=O)(=O)c1cccc2cnccc12 | 86
CCOc1nc(NC(=O)Cc2cc(OC)ccc2OC)cc(N)c1C#N | 78
N#C/C(=C1/Nc2ccccc2S1)c1ccnc(NCCc2cccnc2)n1 | 43
COc1cc2c(cc1OC)-c1n[nH]c(Nc3cccc(F)c3)c1C2 | 4
NC(=O)c1cccc(-c2cc(Nc3ccc(OC(F)(F)F)cc3)ncn2)c1 | 92
CSc1nc(-c2ccc(F)cc2)c(-c2ccnc(NC(C)c3ccccc3)c2)[nH]1 (stereo unspecified) | 91
O=C1C(Cl)=C(N2C(=O)CCC2=O)C(=O)c2ccccc21 | 95
Fc1ccc(-c2nc3n(c2-c2ccncc2)CCS3)cc1 | 98
COc1ccc(CNC(=O)Nc2ncc([N+](=O)[O-])s2)cc1 | 35
O=C1Nc2ccccc2/C1=C\c1c(Cl)[nH]c2ccccc12 | 80

biological target: Tyrosine-protein kinase Blk (Homo sapiens) (UniProt P51451); conditions: at 1 µM
Sequence (P51451 2-505 limits assumed): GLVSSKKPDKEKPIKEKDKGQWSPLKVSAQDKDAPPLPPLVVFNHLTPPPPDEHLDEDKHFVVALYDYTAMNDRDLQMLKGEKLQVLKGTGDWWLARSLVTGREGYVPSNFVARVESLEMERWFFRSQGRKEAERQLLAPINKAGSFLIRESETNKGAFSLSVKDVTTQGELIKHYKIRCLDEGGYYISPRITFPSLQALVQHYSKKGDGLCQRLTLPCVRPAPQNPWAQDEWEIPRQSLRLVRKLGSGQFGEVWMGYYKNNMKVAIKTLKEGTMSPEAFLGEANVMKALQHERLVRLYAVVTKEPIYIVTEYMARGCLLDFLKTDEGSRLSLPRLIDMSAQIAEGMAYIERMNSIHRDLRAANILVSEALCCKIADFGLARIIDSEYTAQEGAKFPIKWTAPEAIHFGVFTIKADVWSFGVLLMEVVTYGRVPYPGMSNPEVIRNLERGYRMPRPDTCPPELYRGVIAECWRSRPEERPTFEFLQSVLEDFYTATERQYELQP

Compound | residual activity [%]
Cc1cc(C)c(/C=C2\C(=O)Nc3ccccc32)[nH]1 | 65
N#C/C(=C\c1ccc(O)c(O)c1)C(=O)NCc1ccccc1 | 104
O=C(Nc1nc2ccccc2n1CCN1CCOCC1)c1cccc([N+](=O)[O-])c1 | 111
COc1ccc2c(c1)c(C1=C(c3c[nH]c4ccccc34)C(=O)NC1=O)cn2CCCN(C)C | 57
c1ccc(-c2cnc(Nc3ccc(OCCN4CCCC4)cc3)s2)cc1 | 75
CN([C@@H](Cc1ccc(OS(=O)(=O)c2cccc3cnccc23)cc1)C(=O)N1CCN(c2ccccc2)CC1)S(=O)(=O)c1cccc2cnccc12 | 98
COc1cc2c(cc1OC)-c1n[nH]c(Nc3cccc(F)c3)c1C2 | 14
NC(=O)c1cccc(-c2cc(Nc3ccc(OC(F)(F)F)cc3)ncn2)c1 | 82
NCCNc1ncc(C(N)=O)c(Nc2cccc(C(F)(F)F)c2)n1 | 79
CSc1nc(-c2ccc(F)cc2)c(-c2ccnc(NC(C)c3ccccc3)c2)[nH]1 (stereo unspecified) | 98
O=C1Cc2c([nH]c3ccc([N+](=O)[O-])cc23)-c2ccccc2N1 | 29
O=c1c(-c2ccc(F)cc2)c(-c2ccncc2)[nH]n1-c1ccc(Cl)cc1 | 101
CCOC(=O)c1c(C)[nH]c(/C=C2\C(=O)Nc3ccccc32)c1C | 89

biological target: Tyrosine-protein kinase Blk (Homo sapiens) (UniProt P51451); conditions: at 10 µM

Compound | residual activity [%]
O=C1NC(=O)C(c2c[nH]c3ccccc23)=C1c1c[nH]c2ccccc12 | 23
Cc1cc(C)c(/C=C2\C(=O)Nc3ccccc32)[nH]1 | 32
O=C(Nc1nc2ccccc2n1CCN1CCOCC1)c1cccc([N+](=O)[O-])c1 | 100
COc1ccc2c(c1)c(C1=C(c3c[nH]c4ccccc34)C(=O)NC1=O)cn2CCCN(C)C | 7
O=C1NC(=O)C(c2cn(CCCn3ccnc3)c3ccccc23)=C1Nc1ccccc1 | 33
Nc1ncnc2c1cnn2-c1ccccc1 | 88
c1ccc(-c2cnc(Nc3ccc(OCCN4CCCC4)cc3)s2)cc1 | 6
CN([C@@H](Cc1ccc(OS(=O)(=O)c2cccc3cnccc23)cc1)C(=O)N1CCN(c2ccccc2)CC1)S(=O)(=O)c1cccc2cnccc12 | 81
O=S(=O)(NCCNC/C=C/c1ccc(Br)cc1)c1cccc2cnccc12 | 76
COc1ccc(COc2ccc(Cc3cnc(N)nc3N)cc2OC)cc1 | 98
COc1cc2c(cc1OC)-c1n[nH]c(Nc3cccc(F)c3)c1C2 | 2
NC(=O)c1cccc(-c2cc(Nc3ccc(OC(F)(F)F)cc3)ncn2)c1 | 57
NCCNc1ncc(C(N)=O)c(Nc2cccc(C(F)(F)F)c2)n1 | 12
O=c1cc(N2CCNCC2)oc2c(-c3ccccc3)cccc12 | 71
CSc1nc(-c2ccc(F)cc2)c(-c2ccnc(NC(C)c3ccccc3)c2)[nH]1 (stereo unspecified) | 63
O=C1Cc2c([nH]c3ccc([N+](=O)[O-])cc23)-c2ccccc2N1 | 33
O=C1C(Cl)=C(N2C(=O)CCC2=O)C(=O)c2ccccc21 | 95
O=c1c(-c2ccc(F)cc2)c(-c2ccncc2)[nH]n1-c1ccc(Cl)cc1 | 74
CCOC(=O)c1c(C)[nH]c(/C=C2\C(=O)Nc3ccccc32)c1C | 57
COc1ccc(Cl)cc1NC(=O)Nc1cc(C)nc2ccccc12 | 78
